Giardia FBPA inh = blocks Giardia fructose-bisphosphate aldolase activity | Potency, µM (highest dose often 59.6 µM), for the others: top-dose activity, negative = inhibition, most hits filed as inhibitors | 0.71% of 290,000 active | A8B2U2 | purified Giardia FBPA; also: potency is read from the fitted curve at half-maximal effect; % is scaled to controls: 0 for no effect and ±100 for the full control effect; nearly all actives have a fitted effect of over 55% in size
Target sequence (A8B2U2 whole entry, looked up): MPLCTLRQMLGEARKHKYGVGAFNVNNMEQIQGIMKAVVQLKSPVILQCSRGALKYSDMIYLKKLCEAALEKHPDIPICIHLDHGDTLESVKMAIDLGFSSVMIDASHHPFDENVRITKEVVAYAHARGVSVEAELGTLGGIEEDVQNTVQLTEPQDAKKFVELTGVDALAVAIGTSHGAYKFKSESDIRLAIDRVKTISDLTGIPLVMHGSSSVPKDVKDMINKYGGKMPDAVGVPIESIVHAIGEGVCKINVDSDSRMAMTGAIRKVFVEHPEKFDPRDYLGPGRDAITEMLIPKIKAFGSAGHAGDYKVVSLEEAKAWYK
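40 nM FBPA preincubated 10 min at RT with compound (up to 57.5 uM final), then substrate plus GAPDH/TPI/NAD/arsenate coupling and diaphorase/resazurin added. Fluorescence read after 20 min at RT, 525/598 nm.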
NS1 function inh = inhibitors of influenza NS1 protein function; Potency, µM (doses to about 46.1 µM), inactives show at the highest dose activity, positive = more growth; 0.4% of 270,000 active; calls by dose curve; also: potency is read from the fitted curve at half-maximal effect; actives are rising curves; nearly all actives have a fitted effect of over 50% in size
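A cell-based growth assay was used: compounds that relieve NS1-induced slow growth of budding yeast raise OD600. Assay medium was yeast nitrogen base with ammonium sulphate and -URA supplement, pH 6.0, with 2% galactose.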
Shiga toxin inh = inhibitors of Shiga toxin in Vero cells; 9.2% of 290,000 active; Vero cells, Shiga toxin protein synthesis inhibition reporter; inhibition, % at 38.7 µM; in the data active = inhibition mostly above about 28%, no sharp cut-off; inactive = mostly below about 43%; also: 0% is about no effect
Cycloheximide cs = counter-screen for Shiga toxin inhibitors: cycloheximide protein synthesis inhibition. max response, %. cell reporter, cycloheximide protein synthesis inhibition counterscreen. 12% of 300,000 active. AID 2314; in the data active = max response mostly above about 13%, no sharp cut-off; inactive = mostly below about 14%; also: read at 38.3 µM for the half of the compounds with a filed dose; 0% is about no effect
LmPK inh = blocks Leishmania mexicana pyruvate kinase activity; purified LmPK, Kinase-Glo ATP luminescence, 1 h; 0.37% of 290,000 active; Q27686; Potency, µM (highest dose often 57.5 µM), for the others: at the highest dose activity change, negative = inhibition, usual class: inhibitors; also: potency is read from the fitted curve at half-maximal effect; % is scaled to controls: 0 for no effect and ±100 for the full control effect
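Purified LmPK (0.1 nM) with 0.5 mM PEP and 0.1 mM ADP in imidazole buffer pH 7.2 with MgCl2/KCl, 1 h at room temperature. ATP formed was read by luciferase luminescence and normalized to no-enzyme and uninhibited controls.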
Numbers without * were called inactive; ? = inconclusive; . = no result shown. Shown are actives, neighbours in structure and some others; about 14% of the full set was active somewhere. Unless noted, calls follow the shape of the dose curve; as a rule, active = well fitted curve in the direction sought with a large enough effect; inconclusive = small, poorly fitted or top-dose-only effect, or another doubt; inactive = no such curve, though single readings can be large; an effect the other way counts as inactive or inconclusive.

SMILES	Giardia FBPA inh	NS1 function inh	Shiga toxin inh	Cycloheximide cs	LmPK inh
Clc1ccc(-n2nnc(-c3cccnc3Cl)n2)cc1Cl	6.5%	0.4%	53.7*	34.9*	-0.1%
Cc1ccc2c(c1)C(c1ccncc1)=NNC(c1ccc(F)cc1)=N2	1.7%	.	16.2	15.6	-2.0%
Cc1ccc(NC(=O)NCCN2CCCCC2)cc1Cl	-3.5%	4.8%	1.3	13.1*	-0.1%
O=P(O)(O)CCP(=O)(O)O	.	-1.0%	.	.	.
COc1cccc(OCC(=O)Nc2ccncc2)c1	1.4%	-12.3%	.	-2.9	-2.6%
Cc1ccccc1SCC(=O)N/N=C/c1ccc(F)cc1	-6.3%	-9.6%	-3.2	1.7	-0.5%
CC1(C)CC(=O)/C(=N/Nc2ccc(Cl)cc2)CO1	0.1%	-6.7%	93.1*	31.8*	1.4%
COc1ccc(N(CC(=O)Nc2ccccc2C(=O)N2CCCC2)S(C)(=O)=O)cc1	2.6%	8.2%	-4.0	-3.1	2.9%
Cc1[nH]c(=O)[nH]c(=O)c1/C=N/NC(=O)[C@H](CC(C)C)NC(=O)OC(C)(C)C	11.6%	18.6%	-4.9	-3.8	4.0%
Cc1ccc(C)c(NC(=O)CSc2ccc(-c3cccs3)nn2)c1	4.1%	7.1%	-17.4	-8.9	-4.1%
Cc1nn2c(N)c(-c3ccccc3)cnc2c1-c1ccc(Cl)cc1	-2.0%	1.2%	111.6*	38.5*	-3.4%
COc1ccc(S(=O)(=O)NCc2ccco2)cc1N(C)S(=O)(=O)c1ccccc1	-6.4%	2.0%	51.4*	33.5*	-2.3%
O=C(Nc1scc(-c2ccccc2)c1C(=O)O)c1ccco1	-3.4%	-41.4%	62.9*	30.9*	-23.7%
O=C(O)C[C@H](Cc1ccc2c(c1)OCO2)C(=O)O	.	2.8%	.	.	.
Cc1ccc(C(=O)CSc2nc3ccccc3o2)cc1	-1.3%	-1.7%	50.2	26.5*	-2.5%
Cc1cc(N2CCN(C(=O)c3ccco3)CC2)n2nc(-c3cccc(Cl)c3)cc2n1	0.9%	-70.7%	46.2	-3.1	0.5%
CCOc1ccc(/C=C/C(=O)c2ccc(-c3ccccc3)cc2)cc1	0.0%	28.2%	13.0	2.2	-3.3%
Brc1ccc(-c2nnc(-c3cccc(Br)c3)o2)cc1	4.9%	?	25.4	17.1	-1.6%
Cc1ccc(/C(N)=N/OC(=O)CCCc2ccccc2)cc1	.	15.8%	42.7*	56.5*	-10.3%
CCn1nc(C)c(/C=N\NC(=O)c2ccc3c(c2)OCO3)c1C	1.8%	-7.8%	83.0*	38.9*	-2.8%
CC(=Nc1ccccc1)C1=C(O)CSC1=O	-9.4%	4.6%	49.1	32.1*	0.2%
O=C(Nc1nc2ccccc2n1Cc1ccccc1)c1ccco1	-10.6%	?	27.5	25.7*	-10.2%
COc1ccc2sc3ccccc3c(=O)c2c1	-3.4%	-57.8%	80.5*	43.9*	-18.4%
COc1ccc(NC(=O)COC(=O)C2CCC2)cc1Cl	.	-12.7%	-6.4	0.7	-1.9%
CC(N)COC(=O)C(CCCCN)NC(=O)Cc1c(-c2ccc3ccccc3c2)[nH]c2c1ccc1ccccc12 (stereo unspecified)	0.6%	.	14.5	-6.1	.
SMILES	Giardia FBPA inh	NS1 function inh	Shiga toxin inh	Cycloheximide cs	LmPK inh
O=C(Nc1ccc(N2CCN(C(=O)c3ccco3)CC2)cc1)c1ccco1	-1.5%	-1.6%	42.8	12.4*	-6.6%
COCCCN1C(=O)C(=O)/C(=C(/O)c2ccc(S(=O)(=O)N3CCOCC3)cc2)C1c1ccc(C(C)C)cc1 (stereo unspecified)	2.4%	4.2%	24.2	-0.4	8.6%
CN1CCC(=O)N([C@H](CSc2ccccc2)c2ccccc2)CC1	-0.9%	-11.4%	58.3	17.7*	-7.2%
CC(C)C(C(=O)Nc1ccc2c(c1)OCO2)N1C(=O)c2ccccc2C1=O (stereo unspecified)	-9.9%	-32.8%	21.8	0.7	3.6%
CC(C)c1nnc(NC(=O)CCc2ccccc2)s1	6.6%	1.6%	27.6	18.9*	1.6%
COc1ccc(N/C=C\C(=O)c2ccc(C)cc2)cc1OC	-1.9%	-4.7%	84.9*	45.8*	-0.8%
COc1ccc(O)c(/C=N/N2CCOCC2)c1	0.0%	3.9%	98.7*	40.7*	?
C/C(=N\NC(=O)c1nn(C)cc1Cl)c1ccncc1	4.0%	20.8%	45.6*	31.0*	1.3%
COc1cc(/C=N/NC(=O)CCN2CCCCC2)ccc1O	0.0%	7.2%	3.1	-2.4	4.9%
Cc1ccc(O)c(-c2cc(-c3ccccc3F)[nH]n2)c1	-4.4%	1.5%	104.0*	35.2*	-5.7%
COC(=O)c1ccc(C(NC(=O)OCc2ccccc2)/C(C)=C/[C@@H](C)C(=O)NCc2nn(-c3ccccc3)nc2C)cc1 (stereo partly specified)	-0.4%	.	.	.	.
COC(=O)C1=NN(C(=O)c2cccc(Cl)c2)C(O)(C(C)(C)C)C1 (stereo unspecified)	25.3%	-29.6%	91.9*	50.9*	-0.5%
O=C(N/N=C/c1ccccc1O)c1cc(=O)[nH]c2ccccc12	?	1.9%	22.9	11.1	-0.2%
Cc1ccc2nc(-c3ccc(SCC(=O)N4CCc5ccccc54)nc3)[nH]c2c1	-28.4%	16.5%	120.9*	56.4*	-3.2%
Cc1ccccc1C(=O)c1cccn1CC(=O)NCC(C)c1ccccc1 (stereo unspecified)	-2.3%	-11.7%	-3.8	-4.5	-2.1%
CCOC(=O)C1=C(c2ccccc2)NC(N)=NC1c1ccc(OCc2ccc(Cl)cc2)c(OC)c1 (stereo unspecified)	-5.5%	5.0%	29.5*	10.8	-12.3%
COc1ccc(-c2[nH]ncc2/C=N\NC(=O)c2cccs2)cc1OC	.	-23.9%	87.3*	35.9*	-11.8%
CCn1ccnc1CN(C)Cc1nc(CCC(C)C)no1	2.0%	0.4%	36.8	23.1	8.2%
O=S(=O)(Nc1cc(S(=O)(=O)N2CCOCC2)ccc1N1CCOCC1)c1ccc2c(c1)OCCO2	-15.2%	.	11.1	16.2*	2.0%
S=c1[nH]nc(CCc2ccccc2)n1Cc1ccccc1	?	6.4%	-4.6	-1.7	8.91µM*
Cc1cccc(NC(=O)Nc2cnccn2)c1	0.1%	2.6%	39.7	17.8	1.4%
O=C(NC12CC3CC(CC(C3)C1)C2)c1ccc(-c2cccc(Cl)c2)o1	0.6%	-4.3%	82.7*	35.0*	1.9%
c1c2c(cc3sc(N4CCOCC4)nc13)OCCO2	0.3%	-3.9%	48.4	14.3*	14.1µM*
COc1cccc(NC(=O)c2cccs2)c1	-8.5%	-99.3%	134.8*	54.0*	-24.9%
Cc1ccc(N2C(=O)c3ccccc3C2Nc2cccnc2)nc1 (stereo unspecified)	-28.0%	1.3%	46.1	35.9*	-0.2%
SMILES	Giardia FBPA inh	NS1 function inh	Shiga toxin inh	Cycloheximide cs	LmPK inh
CCCn1ncc(CN2CCC(n3nccc3NC(=O)c3ccccc3Cl)CC2)c1C	.	1.8%	-4.4	7.5	-4.1%
Cc1nc(C)c(-c2csc(Nc3ccc(S(N)(=O)=O)cc3)n2)s1	1.1%	13.0%	-6.9	1.6	0.2%
Cc1nn(C)cc1/C=C/C(=O)c1cccs1	2.5%	-29.4%	58.3*	48.2*	?
CC(CN1CCCCC1)OC(=O)c1cccc(F)c1 (stereo unspecified)	-2.9%	-9.5%	28.2*	18.0*	4.5%
CNC(=O)CSc1nc(N)c2c3c(sc2n1)CCC3	-5.2%	3.2%	1.8	8.9	-1.0%
CCC1=NN(C(=O)Cc2ccccc2)C(O)(c2ccncc2)C1 (stereo unspecified)	-1.1%	4.3%	-7.4	-0.5	4.1%

Compound activity deposited in PubChem BioAssay by National Center for Advancing Translational Sciences (NCATS).
